Data: the supplement of paper PMC13380429

Key:
[1] = test system: Vero E6 infected with SARS-CoV-2; test: morphology score (similarity to uninfected cells); higher = more like uninfected cells; conditions: 24 h
[2] = test system: Vero E6 infected with SARS-CoV-2; test: SARS-CoV-2 infection rate relative to infected DMSO; higher = more infection, active = 60 or less; conditions: 24 h

| SMILES | morphology score [1] | SARS-CoV-2 infection rate [2] |
| --- | --- | --- |
| COC1=C[C@@H]2[C@@H]3Cc4ccc(OC)c(O)c4[C@]2(CCN3C)CC1=O [sinomenine] (10 µM) | 0.141 | 122% (inactive) |
| COc1nccnc1NS(=O)(=O)c1ccc(N)cc1 [sulfametopyrazine] (10 µM) | -0.162 | 112% (inactive) |
| CC(=O)NCC(=O)N1[C@@H]2CC[C@H]1c1ccc(Nc3ncc(C(F)(F)F)c(NC4CCC4)n3)cc12 (0.833333 µM) | -0.071 | 124% (inactive) |
| CCCCCCCCCCCCCCCCCCCCCC(=O)Nc1ccn([C@@H]2O[C@H](CO)[C@@H](O)[C@@H]2O)c(=O)n1 [enocitabine] (10 µM) | 0.135 | 94.5% (inactive) |
| COC(=O)N[C@H](C(=O)N1CCC[C@H]1c1ncc(-c2ccc(-c3ccc(-c4cnc([C@@H]5CCCN5C(=O)[C@@H](NC(=O)OC)C(C)C)[nH]4)cc3)cc2)[nH]1)C(C)C [daclatasvir] (10 µM) | 0.0693 | 90.5% (inactive) |
| C=C1CC[C@@H]2[C@](C)(CO)[C@H](O)CC[C@@]2(C)[C@@H]1C/C=C1/C(=O)OC[C@H]1O [andrographolide] (0.833333 µM) | 0.123 | 106% (inactive) |
| CC(C)NCCN(C(C)C)S(=O)(=O)c1ccc(Cl)cc1Cl (10 µM) | -0.0999 | 110% (inactive) |
| CCC[C@H]1C(=O)N2C(N(C)C)=Nc3ccc(C)cc3N2C1=O [azapropazone] (10 µM) | 0.165 | 94% (inactive) |
| CC(=O)N1CCC(NC(=O)c2ccc(F)cc2)CC1 (10 µM) | 0.0529 | 110% (inactive) |
| Clc1ccccc1C(c1ccccc1)(c1ccccc1)n1ccnc1 [clotrimazole] (10 µM) | 0.254 | 78.5% (inactive) |
| Cc1n[nH]c2ccc(-c3cncc(OC[C@@H](N)Cc4ccccc4)c3)cc12 (10 µM) | 0.111 | 92.5% (inactive) |
| COCCN1CCN(Cc2ccc(-c3n[nH]c4c3C(=O)c3c(NC(=O)NN5CCOCC5)cccc3-4)cc2)CC1 (10 µM) | -0.35 | 117% (inactive) |
| CCCCCCCCCCCC[N+](C)(C)CCOc1ccccc1 [domiphen] (10 µM) | 0.0254 | 87% (inactive) |
| O=C(NC(=O)c1c(F)cccc1Cl)NC1c2ccccc2-c2ccccc21 (10 µM) | 0.143 | 102% (inactive) |
| Cc1c(NC(=O)OC[C@@H]2COCCN2)cn2ncnc(Nc3ccc4c(cnn4Cc4cccc(F)c4)c3)c12 (0.833333 µM) | -0.105 | 102% (inactive) |
| C[C@@H]1CN(c2c(F)c(N)c3c(=O)c(C(=O)O)cn(C4CC4)c3c2F)C[C@H](C)N1 [sparfloxacin] (10 µM) | -0.0335 | 115% (inactive) |
| C#C[C@]1(O)C=C[C@H]2[C@@H]3CCC4=CC(=O)CC[C@@H]4[C@H]3CC[C@@]21CC [gestodene] (10 µM) | 0.149 | 107% (inactive) |
| CC(=O)CC(=O)O [lithium-acetoacetate] (10 µM) | 0.0997 | 102% (inactive) |
| CC(O)COC[C@H]1O[C@@H]2O[C@H]3[C@H](O)[C@@H](O)[C@@H](O[C@H]4[C@H](O)[C@@H](O)[C@@H](O[C@H]5[C@H](O)[C@@H](O)[C@@H](O[C@H]6[C@H](O)[C@@H](O)[C@@H](O[C@H]7[C@H](O)[C@@H](O)[C@@H](O[C@H]8[C@H](O)[C@@H](O)[C@@H](O[C@H]1[C@H](O)[C@H]2O)O[C@@H]8COCC(C)O)O[C@@H]7COCC(C)O)O[C@@H]6COCC(C)O)O[C@@H]5COCC(C)O)O[C@@H]4COCC(C)O)O[C@@H]3COCC(C)O (stereo partly drawn) [hydroxypropyl-beta-cyclodextrin] (10 µM) | 0.254 | 99% (inactive) |
| Cc1oc(=O)oc1COC(=O)C1=C([C@H]2CCCO2)S[C@@H]2[C@@H]([C@@H](C)O)C(=O)N12 [faropenem-medoxomil] (10 µM) | -0.119 | 114% (inactive) |
| O=c1[nH]c(=O)n([C@H]2C[C@H](O)[C@@H](CO)O2)cc1Br [broxuridine] (0.833333 µM) | 0.0347 | 108% (inactive) |
| O=C(O)Cn1c(C(=O)Nc2nc(-c3ccccc3Cl)cs2)cc2ccccc21 (10 µM) | 0.162 | 93% (inactive) |
| O=c1c(-c2ccc(O)cc2)coc2cc(O)cc(O)c12 [genistein] (10 µM) | -0.211 | 119% (inactive) |
